A short description of test [1]: rapamycin-like changes in RPL19A-GFP expression – cell-based, S. cerevisiae, multiplex flow cytometry, primary screen (AID 1862).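 Further: lower values mimic rapamycin by blocking the RPL19A rise seen in DMSO cells.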 The conditions noted are these: S. cerevisiae RPL19A-GFP strain, flow cytometry fluorescence, 3 h; at 10 µM; stronger effect = lower value.
A short description of test [2]: TOR pathway GLN3 branch reporter MEP2-GFP changes – S. cerevisiae, multiplex flow cytometry, primary screen (AID 1867;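 active means GFP response, as percent of the DMSO control, above the screen-wide mean plus 3 SD, about 139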;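 further: median GFP channel fluorescence of barcode-gated MEP2-GFP cells measured by flow cytometry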). The settings on record: S. cerevisiae MEP2-GFP strain, 3 h, at 10 µM, stronger effect = higher value, 100% means same as DMSO wells.
Test [3] is described as follows: TOR pathway RTG branch CIT2 reporter changes – S. cerevisiae, GFP fusion, multiplex flow cytometry, primary screen (AID 1870;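 active means percent response above a set limit, the screen-wide mean plus 3 SD, cut at about 130% in these data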;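 further: barcoded CIT2-GFP strain pooled with four other GFP strains with rapamycin as positive control; median GFP fluorescence per well over plate mean of DMSO wells so 100% = DMSO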). The settings on record: S. cerevisiae CIT2-GFP expression, 3 h, at 10 µM, stronger effect = higher value. Background: Flow cytometry measures light scatter and fluorescence of single cells or particles in a stream.
Test [4] is described as follows: TOR pathway LAP4-GFP level changes – S. cerevisiae, multiplex flow cytometry, primary screen (AID 1873;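 active means GFP signal, as percent of the solvent control, above the screen mean plus 3 SD, about 149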). The settings on record: S. cerevisiae LAP4-GFP expression, 3 h, at 10 µM, stronger effect = higher value.
Test [5] in a line: yeast AGP1-GFP level changes, GLN3 branch – cell-based, multiplex flow cytometry, S. cerevisiae, primary screen (AID 1887;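 active means GFP signal above the screen-wide mean plus 3 SD, that is over about 124.5% of the solvent control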;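 further: AGP1-GFP fusion strain of S. cerevisiae within a five-strain barcoded multiplex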). The settings on record: 3 h, at 10 µM, stronger effect = higher value.
A short description of test [6]: reduced mouse 2C T cell binding to pMHC/ICAM-1 vesicles – MLPCN validation set, flow cytometry, LFA-1/ICAM-1 modulator project, pilot screen (AID 2523;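 active means response below a set limit, under 55% cells CD8-positive and vesicle-bound, and CD8 cells' 90th-percentile brightness under 279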;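 on vesicle binding response: mean PE anti-B7-1 fluorescence of CD8+ cells relative to row control; 100% = QL9-loaded vesicles with DMSO vehicle in the same plate row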). The settings on record: 2C mouse CD8+ T cells, at 7 µM, stronger effect = lower value; double positive events: measured here: CD8+/vesicle+ event percentage.
In test [7] the target is Integrin beta-1 (Homo sapiens) + Integrin alpha-4 (Homo sapiens) (UniProt P13612+P05556). The experiment in a line: alpha4beta1 integrin LIBS antibody binding reduction – U937 cells, HUTS-21 mAb, flow cytometry, validation set, VLA-4 allosteric modulator project, pilot screen (AID 2674;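 active means inhibition above 50%, about 3 SD of the validation set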;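 further: antibody binding induced by the VLA-4 ligand LDV present at three times its Kd; 0% = LDV ligand with antibody and no compound and 100% = antibody without LDV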). The conditions noted are these: HUTS-21 LIBS mAb binding, at 6.7 µM, stronger effect = higher value, binding induced by LDV ligand.

Test [8] in a line: calorie-restriction mimetic ROS inhibitors, yeast – validation compound set, pilot screen (AID 2706;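 active means superoxide response below 65% of plate, a cut near 3 SD across the whole screen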;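 further: yeast exposed to compound for one week at 30 degrees C before staining; 100% = mean of all compound wells on the same plate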). The settings on record: S. cerevisiae aging, superoxide DHE fluorescence; at 10 µM; stronger effect = lower value.
In test [9] the target is Beta-adrenergic receptor kinase 1 (Homo sapiens) (UniProt P25098). The experiment in a line: GRK2 binders displacing RNA aptamer, biochemical, validation, human GRK2, bead flow cytometry (AID 488806;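 active means aptamer binding inhibition above 30%, about 3 SD of noise from non-fluorescent compounds; inactive means inhibition at or below 30%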). The conditions noted are these: bead-bound GRK2, FAM-aptamer displacement, at 10 µM, stronger effect = higher value.
Test [10] concerns the target Beta-2 adrenergic receptor (Homo sapiens) (UniProt P07550). In words: agonist-induced loss of surface beta2AR – cell-based, FAP fluorogen, flow cytometry, validation set, pilot screen (AID 504459;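 active means percent response above 42, roughly 3 SD of non-fluorescent test compounds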;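 further: agonist-driven loss of surface beta2AR via internalization measured by FAP dye flow cytometry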). The conditions noted are these: Am2.2-beta2AR cells, at 10 µM, stronger effect = higher value.
Test [11] concerns the target AP-2 complex subunit beta (Homo sapiens) (UniProt P63010). The experiment in a line: beta-arrestin/AP2 interaction blockers – biochemical, validation set, GST-AP2 beads, flow cytometry, pilot screen (AID 504541;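 active means inhibition above 54%, about 3 SD of non-fluorescent compounds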;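 further: AP2 carries R879A mutation and is captured from E. coli lysate; bead-bound FITC arrestin peptide fluorescence measuring arrestin peptide binding to AP2; 0% = DMSO wells and 100% = excess unlabeled arrestin peptide control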). The conditions noted are these: FITC arrestin peptide, at 10 µM, stronger effect = higher value, AP2 beta2 appendage fragment, R879A mutant.
Test [12] can be described thus: cytosolic pH regulators acting via V-ATPase – S. cerevisiae, pHLuorin, HTS validation (AID 504600; in the data active means response above about 15%;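 further: plate controls were DMSO for no effect and reference compound for full effect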). The settings on record: V-ATPase proton transport, at 10 µM, stronger effect = higher value.
The subject of test [13] is anti-desmoglein-3 scFv antibody binding to human DSG3. In words: blockers of pathogenic pemphigus antibody–desmoglein-3 binding – biochemical, validation compound set, bead-based, flow cytometry, pilot screen (AID 588368;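 active means binding below the plate cutoff, the plate median minus 3 SD, with a reading above zero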;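 further: signal is the median channel fluorescence of bead-bound GFP antibody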). The settings on record: Protein G beads, DSG3-Fc, scFv-GFP binding, at 10 µM, stronger effect = lower value.
Test [14] in a line: Nile Red efflux blockade in pump-expressing yeast – validation compound set, multiplex, phenotypic, pilot screen (AID 588506;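 active means efflux inhibition above 0.42, the validation set average plus 4 SD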;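 further: Nile Red retained in cells so higher fluorescence means more efflux inhibition; 0 = negative control wells and 1 = enniatin B 25 µM full block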). The conditions noted are these: S. cerevisiae pump-expressing triplex, Nile Red efflux flow cytometry; at 10 µM; stronger effect = higher value; the pumps come from Candida albicans.
The target of test [15] is ATP-binding cassette sub-family B member 6 (Homo sapiens) (UniProt Q9NP58). The experiment in a line: blockers of ABCB6-driven porphyrin uptake – K562-ABCB6 cells, flow cytometry, validation set, pilot screen (AID 588550;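 active means inhibition above the screen-wide mean plus 3 SD, about 51%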;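 further: 0% = DMSO wells and 100% = benzethonium chloride 70 µM positive control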). The conditions noted are these: K562-ABCB6 porphyrin accumulation, 1 h, at 10 µM, stronger effect = higher value.
Test [16] can be described thus: AML differentiation inducers, ER-HoxA9 marrow cells – cell-based, GFP/MAC1 double positive, flow cytometry, validation set, primary screen (AID 588685;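 active means differentiation response of at least 50%, scaled between solvent and reference control, from cells with both markers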;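 further: compound exposure lasts four days before antibody staining and flow analysis; 0% = DMSO wells and 100% = 5 µM fulvestrant positive control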). The settings on record: stronger effect = higher value, normalized: vehicle 0, fulvestrant 100.

The structures appear in SMILES notation. Records with an inconclusive call do not appear. Activity calls are given as the source filed them. Unless noted, no stated cut-off is given here; in the data, active means percent of DMSO control GFP below about 86%; inactive means the rest, inconclusive results apart.

Sequence of Integrin beta-1 (Homo sapiens) + Integrin alpha-4 (Homo sapiens) (P05556 whole entry, looked up): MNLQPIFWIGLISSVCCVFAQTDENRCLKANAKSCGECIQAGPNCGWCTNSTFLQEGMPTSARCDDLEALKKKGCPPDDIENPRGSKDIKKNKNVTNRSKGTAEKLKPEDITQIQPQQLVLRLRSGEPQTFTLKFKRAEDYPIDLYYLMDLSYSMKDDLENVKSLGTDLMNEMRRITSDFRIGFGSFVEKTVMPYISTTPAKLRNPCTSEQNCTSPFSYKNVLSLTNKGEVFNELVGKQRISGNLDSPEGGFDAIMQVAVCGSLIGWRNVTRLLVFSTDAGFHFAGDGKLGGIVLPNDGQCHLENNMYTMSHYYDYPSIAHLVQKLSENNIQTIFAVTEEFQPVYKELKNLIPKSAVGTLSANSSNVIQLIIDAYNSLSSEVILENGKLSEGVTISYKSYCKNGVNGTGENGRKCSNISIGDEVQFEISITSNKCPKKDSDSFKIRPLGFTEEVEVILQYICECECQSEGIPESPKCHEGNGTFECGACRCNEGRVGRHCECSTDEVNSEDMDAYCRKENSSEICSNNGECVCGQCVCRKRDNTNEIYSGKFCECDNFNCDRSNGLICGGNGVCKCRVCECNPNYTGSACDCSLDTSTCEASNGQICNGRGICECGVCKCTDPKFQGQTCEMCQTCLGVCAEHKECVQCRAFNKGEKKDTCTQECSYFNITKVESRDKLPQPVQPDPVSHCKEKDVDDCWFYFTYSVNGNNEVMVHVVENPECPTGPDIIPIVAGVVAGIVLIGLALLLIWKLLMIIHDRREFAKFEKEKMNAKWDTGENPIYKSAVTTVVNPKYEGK
Sequence of Integrin beta-1 (Homo sapiens) + Integrin alpha-4 (Homo sapiens) (P13612 whole entry, looked up): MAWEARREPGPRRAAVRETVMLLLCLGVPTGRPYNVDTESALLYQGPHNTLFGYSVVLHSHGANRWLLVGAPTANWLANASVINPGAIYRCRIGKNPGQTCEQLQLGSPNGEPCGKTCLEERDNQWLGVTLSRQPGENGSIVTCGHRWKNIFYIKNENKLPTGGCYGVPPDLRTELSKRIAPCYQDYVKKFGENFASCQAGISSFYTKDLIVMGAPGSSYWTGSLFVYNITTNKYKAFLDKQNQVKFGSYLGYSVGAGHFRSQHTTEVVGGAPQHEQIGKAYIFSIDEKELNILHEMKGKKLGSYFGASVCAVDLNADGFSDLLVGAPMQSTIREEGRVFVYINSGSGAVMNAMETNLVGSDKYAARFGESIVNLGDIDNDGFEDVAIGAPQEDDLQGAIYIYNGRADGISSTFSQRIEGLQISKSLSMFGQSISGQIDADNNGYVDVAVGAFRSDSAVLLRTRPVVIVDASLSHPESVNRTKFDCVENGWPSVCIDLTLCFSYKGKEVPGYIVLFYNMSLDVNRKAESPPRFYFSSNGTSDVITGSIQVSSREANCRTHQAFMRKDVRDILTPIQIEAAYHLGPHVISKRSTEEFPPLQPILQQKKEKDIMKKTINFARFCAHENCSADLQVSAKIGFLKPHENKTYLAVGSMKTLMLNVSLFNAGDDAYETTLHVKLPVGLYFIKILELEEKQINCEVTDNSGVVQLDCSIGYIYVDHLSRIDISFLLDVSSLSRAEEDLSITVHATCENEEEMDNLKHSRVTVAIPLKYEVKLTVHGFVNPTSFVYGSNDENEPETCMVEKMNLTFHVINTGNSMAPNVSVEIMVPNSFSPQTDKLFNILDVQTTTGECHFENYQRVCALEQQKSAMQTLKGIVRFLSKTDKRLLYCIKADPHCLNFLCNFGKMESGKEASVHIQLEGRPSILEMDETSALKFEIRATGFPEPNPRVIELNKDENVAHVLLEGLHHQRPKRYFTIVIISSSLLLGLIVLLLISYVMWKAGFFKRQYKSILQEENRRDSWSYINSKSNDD
Sequence of AP-2 complex subunit beta (Homo sapiens) (P63010 whole entry, looked up, the tested form may be a part, one chain of several): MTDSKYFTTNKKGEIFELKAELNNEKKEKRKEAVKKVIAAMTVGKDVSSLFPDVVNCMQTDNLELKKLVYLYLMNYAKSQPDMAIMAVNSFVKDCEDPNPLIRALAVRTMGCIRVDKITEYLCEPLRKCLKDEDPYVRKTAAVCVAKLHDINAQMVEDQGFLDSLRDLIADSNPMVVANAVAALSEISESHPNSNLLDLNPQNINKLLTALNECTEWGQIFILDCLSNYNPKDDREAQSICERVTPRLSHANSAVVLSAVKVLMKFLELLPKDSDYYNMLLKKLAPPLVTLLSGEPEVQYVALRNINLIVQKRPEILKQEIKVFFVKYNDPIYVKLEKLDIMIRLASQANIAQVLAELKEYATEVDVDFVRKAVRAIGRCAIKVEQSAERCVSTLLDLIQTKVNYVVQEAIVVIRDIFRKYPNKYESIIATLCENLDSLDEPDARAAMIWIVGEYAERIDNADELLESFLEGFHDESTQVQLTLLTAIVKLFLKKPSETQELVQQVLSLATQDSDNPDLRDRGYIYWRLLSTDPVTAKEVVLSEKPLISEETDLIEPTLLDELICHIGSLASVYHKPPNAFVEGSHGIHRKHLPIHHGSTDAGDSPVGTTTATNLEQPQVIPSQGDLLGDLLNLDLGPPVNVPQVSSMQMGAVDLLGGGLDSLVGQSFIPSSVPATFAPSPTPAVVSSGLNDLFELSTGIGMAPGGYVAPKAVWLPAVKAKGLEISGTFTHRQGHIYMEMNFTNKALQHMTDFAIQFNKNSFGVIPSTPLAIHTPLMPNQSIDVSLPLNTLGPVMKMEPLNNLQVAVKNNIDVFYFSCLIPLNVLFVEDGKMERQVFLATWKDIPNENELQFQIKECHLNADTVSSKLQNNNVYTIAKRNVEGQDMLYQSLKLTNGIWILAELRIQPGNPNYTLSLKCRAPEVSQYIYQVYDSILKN
Sequence of Beta-adrenergic receptor kinase 1 (Homo sapiens) (P25098 whole entry, looked up): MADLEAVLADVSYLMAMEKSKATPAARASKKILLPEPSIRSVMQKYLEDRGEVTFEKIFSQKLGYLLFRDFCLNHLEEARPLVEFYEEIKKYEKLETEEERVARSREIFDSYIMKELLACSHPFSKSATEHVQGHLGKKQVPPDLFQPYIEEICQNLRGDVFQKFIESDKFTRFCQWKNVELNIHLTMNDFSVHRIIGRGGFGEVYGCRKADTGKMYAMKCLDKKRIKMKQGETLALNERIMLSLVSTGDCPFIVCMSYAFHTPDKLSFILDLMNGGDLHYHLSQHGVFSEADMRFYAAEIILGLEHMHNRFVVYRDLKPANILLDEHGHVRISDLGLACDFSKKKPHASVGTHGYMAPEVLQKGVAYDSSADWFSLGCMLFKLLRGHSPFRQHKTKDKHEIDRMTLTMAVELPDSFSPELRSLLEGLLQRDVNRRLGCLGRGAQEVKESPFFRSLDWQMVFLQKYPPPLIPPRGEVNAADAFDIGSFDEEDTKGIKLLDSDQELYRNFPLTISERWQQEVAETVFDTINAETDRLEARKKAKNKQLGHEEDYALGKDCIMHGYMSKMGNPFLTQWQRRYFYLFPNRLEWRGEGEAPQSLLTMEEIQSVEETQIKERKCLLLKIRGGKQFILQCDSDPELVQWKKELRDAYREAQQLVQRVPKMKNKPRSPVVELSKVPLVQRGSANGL
Sequence of Beta-2 adrenergic receptor (Homo sapiens) (P07550 whole entry, looked up): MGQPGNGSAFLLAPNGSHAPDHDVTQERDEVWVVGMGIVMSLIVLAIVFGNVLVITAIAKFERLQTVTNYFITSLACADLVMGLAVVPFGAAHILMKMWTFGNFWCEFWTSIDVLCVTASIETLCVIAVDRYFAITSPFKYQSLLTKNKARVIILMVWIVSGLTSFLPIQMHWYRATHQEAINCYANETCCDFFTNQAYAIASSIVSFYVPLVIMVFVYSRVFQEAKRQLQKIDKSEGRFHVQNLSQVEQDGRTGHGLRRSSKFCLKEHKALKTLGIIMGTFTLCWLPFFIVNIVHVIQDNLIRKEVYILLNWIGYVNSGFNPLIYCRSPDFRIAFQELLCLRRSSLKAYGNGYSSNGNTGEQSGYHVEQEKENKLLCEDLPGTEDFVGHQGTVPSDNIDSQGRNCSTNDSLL
Sequence of ATP-binding cassette sub-family B member 6 (Homo sapiens) (Q9NP58 whole entry, looked up): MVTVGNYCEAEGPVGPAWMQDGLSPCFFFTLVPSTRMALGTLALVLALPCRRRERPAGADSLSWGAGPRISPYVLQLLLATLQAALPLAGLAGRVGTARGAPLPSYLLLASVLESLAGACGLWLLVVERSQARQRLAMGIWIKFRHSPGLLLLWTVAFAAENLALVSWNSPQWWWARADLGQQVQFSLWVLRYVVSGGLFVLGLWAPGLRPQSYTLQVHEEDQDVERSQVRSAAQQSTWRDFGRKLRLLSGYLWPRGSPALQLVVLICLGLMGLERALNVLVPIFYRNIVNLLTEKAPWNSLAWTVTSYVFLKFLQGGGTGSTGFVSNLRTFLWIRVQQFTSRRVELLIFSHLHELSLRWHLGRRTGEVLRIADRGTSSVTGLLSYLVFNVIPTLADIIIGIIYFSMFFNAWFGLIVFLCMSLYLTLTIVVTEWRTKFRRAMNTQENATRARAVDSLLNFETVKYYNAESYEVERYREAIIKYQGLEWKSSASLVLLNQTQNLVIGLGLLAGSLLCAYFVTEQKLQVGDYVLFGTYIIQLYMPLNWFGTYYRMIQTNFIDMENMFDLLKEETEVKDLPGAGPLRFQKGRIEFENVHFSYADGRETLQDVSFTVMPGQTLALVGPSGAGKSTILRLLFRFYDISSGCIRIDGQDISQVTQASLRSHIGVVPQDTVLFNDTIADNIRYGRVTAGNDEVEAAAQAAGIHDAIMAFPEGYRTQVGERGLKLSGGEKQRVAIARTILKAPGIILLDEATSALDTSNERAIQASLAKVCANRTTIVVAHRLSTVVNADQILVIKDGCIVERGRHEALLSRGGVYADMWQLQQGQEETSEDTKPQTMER

`O=C(CN1CCN(Cc2ccccc2)CC1)N1CCCc2c1c(=O)oc1ccc(O)cc21`: the percent of DMSO control GFP in test [1] is 93.3% (inactive). Besides, the values for the GFP response vs DMSO in test [2] and in [4] were 127% (inactive) and 77.6% (inactive), respectively. The percent response of DMSO control in test [3] was 108% (inactive). In [5], the GFP response, % of DMSO is 84.3% (inactive). The compound also showed a double positive events in [6] of 53%. Further, the vesicle binding response in [6] was 202% (inactive). The inhibition (in general, the change of the read-out against control, counted positive when it falls) in [7] is -11% (inactive); in [11], 9.01% (inactive); in [15], 3% (inactive). In addition, in test [8], the superoxide response (% of plate) is 107% (inactive). Besides, the aptamer binding inhibition in [9] is -3% (inactive). The response in test [10] was -14.1% (inactive); in test [12], -1.88% (inactive). In [13], the binding (% of control) is 109% (inactive). Further, the efflux inhibition (fraction of control) in [14] is -0.31 (inactive). Further, the differentiation response in test [16] was 8.19% (inactive).
Consider `CC1(C)Cc2ccccc2-c2nc(-c3ccccc3)oc(=O)c21`, for which, in [1], the percent of DMSO control GFP is 102% (inactive). For the same compound, the GFP response vs DMSO is 94.7% (inactive) in test [2] and 107% (inactive) in test [4]. The percent response of DMSO control in test [3] was 96.4% (inactive). Besides, the GFP response, % of DMSO in [5] is 112% (inactive). In test [6], this compound had a double positive events of 63.3%. For the same compound, the vesicle binding response in test [6] is 149% (inactive). For the same compound, the inhibition is 2.29% (inactive) in test [7], -10.6% (inactive) in [11] and 7% (inactive) in test [15]. Besides, the superoxide response (% of plate) in [8] was 89.6% (inactive). Also, the aptamer binding inhibition in test [9] was 4% (inactive). Also, the figures for the response in [10] and in test [12] were -10.1% (inactive) and -7.89% (inactive), respectively. In addition, the binding (% of control) in test [13] was 98.8% (inactive). In addition, the efflux inhibition (fraction of control) in test [14] is 0.08 (inactive). In test [16], the differentiation response is -0.06% (inactive).
Consider `CC12CCC(C(=O)N3CCc4ccccc43)(CC1=O)C2(C)C` (stereo not given), for which the percent of DMSO control GFP in [1] is 101% (inactive). For the same compound, the GFP response vs DMSO in test [2] was 102% (inactive); in test [4], 95.9% (inactive). Besides, in [3], the percent response of DMSO control is 97.6% (inactive). Further, in [5], the GFP response, % of DMSO was 91.2% (inactive). In addition, the double positive events in test [6] worked out at 60.3%. In addition, the vesicle binding response in test [6] was 115% (inactive). Moreover, the figures for the inhibition in test [7], in [11] and in test [15] were -2.43% (inactive), 5.6% (inactive) and 4% (inactive), respectively. Further, the superoxide response (% of plate) in test [8] is 108% (inactive). In [9], the aptamer binding inhibition is 13% (inactive). Besides, the response was -16.3% (inactive) in [10] and 2.72% (inactive) in test [12]. In addition, the binding (% of control) in test [13] is 102% (inactive). The efflux inhibition (fraction of control) in test [14] was -0.24 (inactive). For the same compound, the differentiation response in [16] was -10.4% (inactive).
With `COc1cccc2c(O)cc(=O)n(C)c12`, in test [1], the percent of DMSO control GFP was 96.9% (inactive). For the same compound, the GFP response vs DMSO in test [2] is 111% (inactive); in test [4], 116% (inactive). Moreover, in [3], the percent response of DMSO control was 96.7% (inactive). Also, the GFP response, % of DMSO in [5] was 100% (inactive). Also, the double positive events in test [6] was 61.5%. Further, the vesicle binding response in [6] is 169% (inactive). The inhibition in test [7] was 3.67% (inactive); in [11] it was 25% (inactive); in [15] it was 4% (inactive). The superoxide response (% of plate) in test [8] was 98.4% (inactive). Further, the aptamer binding inhibition in test [9] is -1% (inactive). For the same compound, the response was 5.82% (inactive) in test [10] and -5.16% (inactive) in [12]. Also, in test [13], the binding (% of control) is 101% (inactive). For the same compound, the efflux inhibition (fraction of control) in [14] is -0.17 (inactive). Moreover, the differentiation response in test [16] is -21.6% (inactive).
As for `COc1cc(C(=O)Nc2cccc(-c3nnc(-c4ccco4)o3)c2)ccc1OC(C)=O`, the percent of DMSO control GFP in test [1] was 103% (inactive). Also, the GFP response vs DMSO was 103% (inactive) in test [2] and 109% (inactive) in [4]. For the same compound, in [3], the percent response of DMSO control was 104% (inactive). The GFP response, % of DMSO in [5] was 107% (inactive). The double positive events in test [6] amounted to 52.3%. Further, the vesicle binding response in [6] was 52.3% (active). Besides, the inhibition in [7] was 12.5% (inactive); in test [11] it was 64.4% (active); in [15] it was -5% (inactive). In addition, the superoxide response (% of plate) in [8] is 109% (inactive). Also, in test [9], the aptamer binding inhibition was 5% (inactive). Besides, the values for the response in test [10] and in [12] were 3.82% (inactive) and 2.66% (inactive), respectively. Besides, the binding (% of control) in test [13] was 106% (inactive). Moreover, the efflux inhibition (fraction of control) in test [14] is 0.17 (inactive). For the same compound, the differentiation response in test [16] was -10.9% (inactive).

These data come from PubChem BioAssay.
